In all, about 68,000 sequences were measured (“fluorescence intensity (a.u.)”: median about 9,100, highest 2% from about 16,000 on). Many of the other results were omitted from the sample, so the highest values are more common in it than they were.

For the assay, the target named is OsWRKY34 (Oryza sativa, UniProt Q0JBA9 1-250). Nature of the assay: protein-binding microarray (RPBM); PBS, 2% BSA, 51.3 ng/ul salmon testes DNA, 50 uM zinc acetate, 200 nM TF, 25 C, 1 h; high values mean tight binding. As to conditions: protein: recombinant; tags: N-terminal polyhistidine and DsRed monomer fusion (pET32a); label: CyDye5-dUTP incorporated in the synthesized complementary strand; 3' TTTTT single-stranded linker to array surface; dsDNA, one strand shown. The gist of the method: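 A custom Agilent array was converted to double-stranded form by primer extension with Cy5-dUTP and blocked with 2% BSA. Protein at 200 nM in PBS with 2% BSA, salmon testes DNA and 50 µM zinc acetate was applied for 1 h at 25 °C, followed by washing. The proteins were polyhistidine–DsRed N-terminal fusions of transcription factors, expressed in E. coli BL21-CodonPlus and Ni–NTA-purified. The binding signal is per-feature fluorescence intensity (arbitrary units) from an Axon 4000B scanner.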
Chain of OsWRKY34 (Q0JBA9 entry or part of it): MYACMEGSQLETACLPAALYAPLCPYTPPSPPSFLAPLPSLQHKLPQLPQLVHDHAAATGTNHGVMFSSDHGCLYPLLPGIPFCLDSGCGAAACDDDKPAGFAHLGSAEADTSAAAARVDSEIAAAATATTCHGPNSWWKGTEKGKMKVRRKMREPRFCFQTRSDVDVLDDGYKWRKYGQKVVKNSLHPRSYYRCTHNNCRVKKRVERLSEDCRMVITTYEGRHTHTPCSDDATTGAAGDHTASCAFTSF
For the sequence “TCCCGATATCATATTATAACCCTTCTAGAAATCTAATGTTCGGAGTCACCTAGTGCAG”, the binding signal was 8160 fluorescence intensity (a.u.).

For “TCCGTTTCGTTTTATTTGACACCGTTGACTTTTTAGCACACGGAGTCACCTAGTGCAG”, the binding signal is 19500 fluorescence intensity (a.u.). Turning to “ACTGCTGCTGCATCGGCGCCTTCACCAAGATGTCAACGGACGGAGTCACCTAGTGCAG”, the binding signal is 8350 fluorescence intensity (a.u.).

For “CTTGATTACCCCGTAGTCAGGTTTGTATGACTAAGCAACCCGGAGTCACCTAGTGCAG”, the binding signal was 8980 fluorescence intensity (a.u.). For “GATCTCATCCCGTCCCGTCATCTGCTTCCTCTCTCGGAACCGGAGTCACCTAGTGCAG”, the binding signal is 16900 fluorescence intensity (a.u.). For “TCTTCCCGCCTTTTTTTTCTTTGTTATTTTTCTTTTTTTTCGGAGTCACCTAGTGCAG”, the binding signal is 18000 fluorescence intensity (a.u.). In the case of “GTGGTGGTGGTGGTGGTGGTGGCGGCGGCGGCCGGCCATGCGGAGTCACCTAGTGCAG”, the binding signal is 20000 fluorescence intensity (a.u.).

On to “CCACAGCGCCTCCACTGCCTGCAGGGACGCCACCGCTACCCGGAGTCACCTAGTGCAG”, for which the binding signal is 8450 fluorescence intensity (a.u.).

As for “TTGTGTGTGCGTTTGTGATTGCGTCGGTCGGTTTCAGTTCCGGAGTCACCTAGTGCAG”, the binding signal is 17500 fluorescence intensity (a.u.). Take “GGATTGGTTTTGAGATTGTTCTGTCAGATGGGGATTGTTTCGGAGTCACCTAGTGCAG”: the binding signal was 12700 fluorescence intensity (a.u.). Consider “TATAGGCCACTTGTGCCTCGGCTCACGTTGACCTGCCTTACGGAGTCACCTAGTGCAG”, for which the binding signal is 8170 fluorescence intensity (a.u.).

With “CTCCTTTTGCGCTGCTTCTCCTCGCCGCCACCGTGTAGCGCGGAGTCACCTAGTGCAG”, the binding signal is 8230 fluorescence intensity (a.u.). Consider “GACATTACGGGCCCACAAGTACGCGTCCCCACCAGCCATACGGAGTCACCTAGTGCAG”, for which the binding signal was 8490 fluorescence intensity (a.u.). On to “AGAAGGAGAAGGCGGGGAGAGGCGGGGCGGCCACGGGAGACGGAGTCACCTAGTGCAG”, for which the binding signal was 12500 fluorescence intensity (a.u.).

For the sequence “TGTGCCGCTCCGTCGTGCTCTTCGTCGCGCCACTCATCCTCGGAGTCACCTAGTGCAG”, the binding signal was 9080 fluorescence intensity (a.u.). Consider “ATCTGGTAACTCAAGTGCTCTCTTCCTGACTGCTGCAGCACGGAGTCACCTAGTGCAG”, for which the binding signal is 9470 fluorescence intensity (a.u.). On to “AGTAATTTGACTTTTTCCTTAATCAAACTTCTTTAAGTTTCGGAGTCACCTAGTGCAG”, for which the binding signal was 10600 fluorescence intensity (a.u.). As for “GGCGGTGGCGGTGACGGTGGAGGTGGAGGCGGTGTGGCATCGGAGTCACCTAGTGCAG”, the binding signal was 8420 fluorescence intensity (a.u.).

For the sequence “CGGGGAGTCGTTGCTGTTCTTGTTCTTGGTCGAGGTTGAGCGGAGTCACCTAGTGCAG”, the binding signal is 14500 fluorescence intensity (a.u.). To “CGTATTTTAATATATGACGCCCGCCGTTGACTTTTTGTCTCGGAGTCACCTAGTGCAG” belongs 27800 fluorescence intensity (a.u.). “AATTCGTACTTTTTCCTTTGTGTTTTGTCTATCTTAAATTCGGAGTCACCTAGTGCAG”: the binding signal was 14300 fluorescence intensity (a.u.). For “TACTCCCTCTGTTTTTTAATAGATGACGCCGTTGACTTTTCGGAGTCACCTAGTGCAG”, the binding signal is 17100 fluorescence intensity (a.u.). To “TCATCTCCATCTTTTTATTTACACGCACACTTCTCAAACTCGGAGTCACCTAGTGCAG” belongs 11100 fluorescence intensity (a.u.); to “CCTCATTAGCTAGCTTTTTAGGGTGGGGAAGGCCCTTTACCGGAGTCACCTAGTGCAG”, 12700 fluorescence intensity (a.u.); to “AAGCTAGTCAAACCGTTGACTACCACTGTCTTTGTTGCGCCGGAGTCACCTAGTGCAG”, 16800 fluorescence intensity (a.u.). Under “TCTTTGTTTCCCGCGTTTTGTTGGGGATTCGATTTTCGGGCGGAGTCACCTAGTGCAG” stands 11100 fluorescence intensity (a.u.). In the case of “TATATATATATATATATATATATATATATATATAAGCGTCCGGAGTCACCTAGTGCAG”, the binding signal was 11300 fluorescence intensity (a.u.). In the case of “ACACCATTGACTTTTTAGCATATGTTTAACCGTTTGTCTTCGGAGTCACCTAGTGCAG”, the binding signal is 13900 fluorescence intensity (a.u.). To “CTTCTGTCATATCACCTTGCCGCTGCTTCTGATCATCTCCCGGAGTCACCTAGTGCAG” belongs 8670 fluorescence intensity (a.u.); to “AGGAGGGGTATTGTTGCTAATCTTGATTGTTTTACTCTTGCGGAGTCACCTAGTGCAG”, 17000 fluorescence intensity (a.u.); to “GATTTTTTTTTTCTCGTCTCCTCGTTTTTGCTTGCCTTTCCGGAGTCACCTAGTGCAG”, 19200 fluorescence intensity (a.u.). To “GGGCGGAGAGTTGGGGTTTGGGTTGGTGGCGGTGGGCCGGCGGAGTCACCTAGTGCAG” belongs 14800 fluorescence intensity (a.u.); to “CTATTTTATAAAATCTTTGTTTATGCATACCAGCTAAATTCGGAGTCACCTAGTGCAG”, 8800 fluorescence intensity (a.u.). Turning to “GGTAAAACATGTTGGATTTTATTTTGGTGGGATGTGCAATCGGAGTCACCTAGTGCAG”, the binding signal was 9620 fluorescence intensity (a.u.). To “TTAATTATTTCTTGGTATTTGGGTTAAGGGTGGTTGTGCCCGGAGTCACCTAGTGCAG” belongs 12600 fluorescence intensity (a.u.).

For the sequence “CCGCGGGTGGGGAGATTTGACCGGCGTTGACTCCGGGATGCGGAGTCACCTAGTGCAG”, the binding signal is 14300 fluorescence intensity (a.u.). Consider “TTTTTGTTTTTTAATTGTGGAGTTTGGGAGGAGGAGGGGACGGAGTCACCTAGTGCAG”, for which the binding signal was 9870 fluorescence intensity (a.u.).

As for “TGAATGCACCATGTCTTTTGCTCCGTCCGTCATAAAAAAACGGAGTCACCTAGTGCAG”, the binding signal was 8950 fluorescence intensity (a.u.). On to “TCACCCACCTGTTGACTACCATCACCACTCCTCGTCTGGACGGAGTCACCTAGTGCAG”, for which the binding signal was 8590 fluorescence intensity (a.u.). As to “GGGTGAGTGCGCGTGCGTTGTGAGTGTTTGTATTGTACTGCGGAGTCACCTAGTGCAG”, the binding signal was 9790 fluorescence intensity (a.u.). In the case of “AGAACAGTTTTTAATCTGACATGTGCCTGTAGTTTGTTGTCGGAGTCACCTAGTGCAG”, the binding signal is 10600 fluorescence intensity (a.u.). Under “ATAGTTGGTGTGTTTATGTAGACTTATTCTATTTTGACGTCGGAGTCACCTAGTGCAG” stands 10400 fluorescence intensity (a.u.); under “ATCCTCATATCGTGTATCCGTATTCGTATCCCCGTATTTGCGGAGTCACCTAGTGCAG”, 8230 fluorescence intensity (a.u.); under “ACGACAAGAACCACCTCTCTCTCTCTCTCTCACTGTCCACCGGAGTCACCTAGTGCAG”, 9040 fluorescence intensity (a.u.).

“GGATTTTAAGTTTTTACTTGCACTGTTTGACCATTCGTCTCGGAGTCACCTAGTGCAG”: the binding signal was 9200 fluorescence intensity (a.u.). On to “ACATGGGAATTTTGGTGGGATGGGGATGGGGATGGGGAATCGGAGTCACCTAGTGCAG”, for which the binding signal was 34000 fluorescence intensity (a.u.).

Regarding “GATTGATTATCCTTTTCTTAAACTATTTTCCTGTTTTTCACGGAGTCACCTAGTGCAG”, the binding signal is 13200 fluorescence intensity (a.u.). In the case of “TCGCCGGCGGAGGAGTTGGTGTGGAGAGGGCGGGGAGATGCGGAGTCACCTAGTGCAG”, the binding signal is 9560 fluorescence intensity (a.u.). Turning to “ACAAATGGTCAAACGTTGATAAAAAAGTCAACGGCGTCATCGGAGTCACCTAGTGCAG”, the binding signal was 20600 fluorescence intensity (a.u.). In the case of “CCGTTTCCTTTGCTGGTTGTGTTTTGTGCTTGCATTCATGCGGAGTCACCTAGTGCAG”, the binding signal was 12400 fluorescence intensity (a.u.). Under “TGTGCTGTGTGGTGTACTGGTGTGTGGGCTTAATAATTGTCGGAGTCACCTAGTGCAG” stands 14200 fluorescence intensity (a.u.); under “AGTAGCATTTGTTGACTTGTTGTATTCTTCTAGCCTTTTTCGGAGTCACCTAGTGCAG”, 13800 fluorescence intensity (a.u.); under “ACCCGCCGTCGCTCTCCAACGCGCTCGTCGCGGCGTTCAACGGAGTCACCTAGTGCAG”, 8970 fluorescence intensity (a.u.). Regarding “CTATGATTGGTCAAGTGCTGTTGCTATTTCTCTGCTGATACGGAGTCACCTAGTGCAG”, the binding signal was 10200 fluorescence intensity (a.u.).

The values are drawn from paper PMC7819943, “Rice protein-binding microarrays: a tool to detect cis-acting elements near promoter regions in rice”.
